Assay outcomes deposited in PubChem by several laboratories.
tim23-1 inh: growth inhibitors of tim23-1 mutant yeast; inhibition, % at 20 µM; S. cerevisiae tim23-1 growth, BacTiter-Glo luminescence, 24 h; hit rate 1.3% among 330,000;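 active = growth inhibition of the mutant yeast at or above 50%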;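 also: temperature-sensitive mutant grown at 25 °C; plate controls were DMSO-treated mutant yeast for no effect and medium wells lacking yeast for full effect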
V-ATPase pHluor: regulators of yeast V-ATPase proton transport | response, % at 10 µM | S. cerevisiae, pHLuorin cytosolic pH fluorescence | hit rate 0.37% among 350,000 | AID 504577; in the data active = response mostly above about 7.3%, no sharp cut-off; inactive = mostly below about 5.4%; also: actives read high
TIM10 inh: inhibits growth of TIM10 yeast strain. S. cerevisiae TIM10 strain growth, BacTiter-Glo luminescence, 24 h. inhibition, % at 10 µM. hit rate 1.4% among 330,000;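 active = inhibition of 40% or more at the single tested concentration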;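 also: wild-type TIM10 isogenic control strain grown at permissive 25 °C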
tim10-1 inh: inhibits growth of tim10-1 mutant yeast | hit rate 2.2% among 330,000 | inhibition, % at 20 µM | S. cerevisiae tim10-1 ts strain growth, BacTiter-Glo, 24 h;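 active = inhibition of at least 40%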;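 also: mutant grown at 25 °C; 0% = DMSO wells with yeast and 100% = wells holding no yeast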
NALP1 inh: blocks the NALP1 inflammasome reconstituted in yeast; AID 2071; hit rate 0.61% among 280,000; inhibition, % at 10 µM; S. cerevisiae NALP1/ASC/caspase-1 growth, X-gal OD620, 72 h; in the data active = inhibition mostly above about 24%, no sharp cut-off; inactive = mostly below about 32%
NALP3 yeast inh: inhibitors of NALP3 inflammasome in yeast | Yeast reconstituted NLRP3/ASC/caspase-1, beta-gal luminescence, 24 h | inhibition, % at 10 µM | hit rate 0.39% among 330,000 | AID 2825;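 active = inhibition of 50% or more; inactive = inhibition below 50%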;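 also: plate controls were induced DMSO wells for no effect and uninduced yeast grown without galactose for full effect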
tim23-1 conf: confirmation of tim23-1 mutant yeast growth inhibitors; shares compounds with tim23-1 inh; S. cerevisiae tim23-1 growth, BacTiter-Glo luminescence, 24 h; inhibition, % at 20 µM; hit rate 83% among 4,400; AID 463218;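 active = inhibition above about 39% in either of two replicate wells at 20 µM, limit read from the data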;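 also: temperature-sensitive tim23-1 mutant grown at 25 °C; 0% = DMSO wells with yeast and 100% = medium wells without yeast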
Starred values were filed as active, the others as inactive; · = not tested or not shown. Rows were chosen to be rich in hits. Some 4.2% of all compounds tested hit in one or more screens of this group.

SMILES	tim23-1 inh	V-ATPase pHluor	TIM10 inh	tim10-1 inh	NALP1 inh	NALP3 yeast inh	tim23-1 conf
CCOC(=O)c1sc(NC(=O)c2ccc(Br)o2)cc1C	15.4	-1.4	6.4	-12.8	17.6	16.8	·
CCc1c(C)sc2nc(C(C)C)nc(SCC(=O)N3CCc4ccccc4C3)c12	50.6*	·	23.9	19.2	32.2	8.5	41.0*
CCCNC(=O)C1(CC2CC(c3ccccc3)=NO2)CCN(C(=O)Cc2ccc(F)cc2)CC1 (configuration not stated)	-5.0	-4.0	-17.9	-10.0	·	9.5	·
C=CCN1C(=O)c2ccc(C(=O)NCCc3ccc(F)cc3)cc2C1=O	14.2	-4.6	3.2	6.4	-0.5	3.7	·
O=C(NCc1cccnc1)C1c2ccccc2C(=O)N1C1CCCCCC1 (configuration not stated)	16.6	-1.2	0.3	2.8	4.4	-1.3	·
CCCNC(=O)c1oc2ccc3c(c2c1C)C(O)CC(C)(C)O3 (configuration not stated)	19.6	2.2	1.8	22.5	16.4	25.4	·
COc1ccc(C(C(=O)NC2CCCCC2)N(C(=O)CCl)c2ccc(Cl)cc2)cc1 (configuration not stated)	16.8	-2.1	19.4	20.8	15.9	1.0	·
Oc1ccccc1/C=N/n1c(-c2ccccc2)n[nH]c1=S	51.4*	0.4	31.8	17.1	-5.6	11.3	38.8
O=C(NC(=S)NCCc1ccccc1)c1ccccc1F	51.4*	1.9	33.1	34.7	13.4	-16.2	44.5*
CCCCC(=O)NC(c1ccc(C(C)C)cc1)c1ccc2cccnc2c1O (configuration not stated)	57.8*	-1.7	-22.8	-20.2	23.5	21.4	59.2*
NC(N)=N/N=C/c1ccc(OCc2ccccc2Cl)cc1	58.9*	6.4	-9.8	-6.7	28.1*	27.3	43.9*
Oc1c(Br)cc(Br)cc1CNc1cccc2cccnc12	57.0*	-0.2	25.7	27.0	7.7	19.5	62.2*
COCCCNC(=O)Cn1c(=O)n(CC(=O)N2CCCCC2)c(=O)c2sccc21	-15.7	-1.4	-6.7	-9.4	1.3	-5.5	·
O=C(Nc1ccc2oc(Cc3ccc(Cl)cc3)nc2c1)c1cccnc1	58.5*	0.4	16.9	9.5	42.3	13.7	54.0*
O=C1CC(c2cccs2)Sc2nc3ccccc3n21 (configuration not stated)	38.9	-1.5	29.1	26.1	-2.9	-6.5	·
c1ccc(-c2cn3c4c(sc3n2)CCCC4)cc1	54.8*	-2.4	33.7	24.4	·	35.3	59.7*
O=C(COc1ccccc1)N/N=C/c1ccc([N+](=O)[O-])o1	53.7*	4.4	30.8	39.0	20.8	14.7	75.2*
COc1ccc(OC)c(/C=N/NC(=O)c2[nH]ncc2Br)c1	11.9	-2.9	9.0	-7.0	5.5	7.4	·
FC(F)Oc1ccc(/C=N/n2c(Cc3ccc(Br)cc3)n[nH]c2=S)cc1	51.0*	-5.9	31.0	29.4	-19.4	25.8	53.0*
COc1ccccc1C(=O)O[C@H]1[C@H](Cc2ccccc2)NS(=O)(=O)[C@H]2C[C@@H]3C=C[C@]12O3	13.3	3.5	-7.4	9.0	·	6.0	·
O=C(COC(=O)CNC(=O)c1ccccc1F)Nc1ccc(Cl)cn1	-8.0	-4.2	-3.2	-12.2	·	8.4	·
O=C(COC(=O)CC1CCCC1)Nc1ccc(Cl)cn1	59.5*	-4.3	33.1	15.2	·	18.9	55.4*
COC/C=C/C1=CC2=CC(=O)C(C)(OC(=O)c3cnc4ccccc4n3)C(=O)C2=CN1CC1CC1 (configuration not stated)	-5.5	-3.9	2.3	-25.5	·	18.7	·
Cc1ccc(-c2c3c(nc4sc(C(N)=O)c(N)c24)CCCC3)o1	50.4*	-0.5	1.5	36.4	26.6	-2.0	48.4*
Cc1ccc(C(=O)NCC(=O)NCC(c2cccs2)N2CCOCC2)cc1C (configuration not stated)	15.3	4.5	1.1	5.2	·	6.6	·
CC(=O)NC(c1ccc(C)cc1)c1cc(Cl)c2cccnc2c1O (configuration not stated)	62.3*	-0.3	-2.2	-2.9	13.6	47.9	67.5*
CN(C)NC(=S)NC(=O)C12CC3CC(CC(C3)C1)C2	3.3	-0.1	27.5	34.0	-2.4	-2.3	·
